This is part of a sample that, as a whole, favours compounds with a hit. Of some 83,000 tested, about 20% had one in any assay.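 In brief: 96-well plates, 48 h treatment, single concentration, percent growth endpoint.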 A number with no mark means an inactive call. The source made the active and inactive calls.
Test system: HS 578T breast
Experiment: NCI-60 one-dose screen, 48 h (100 = growth as untreated, 0 = no growth, -100 = all killed)
Conditions: 10 µM unless noted
Protocol: Growth inhibition of the HS 578T human tumor cell line is measured as a screen for anti-cancer activity. Cells are grown in 96 well plates and exposed to the test compound for 48 hours. Compounds are tested at a single concentration, which is 10^-5 M for most compounds. The reported endpoint is percent growth (GI% or GIPRCNT), where numbers from 0 - 100% represent growth inhibition, and numbers from -100% - 0 represent cell death. For example, a value of 40 represents 60% growth inhibition. A value of 0 means no net growth occurred over the course of the experiment. A value of -40 indicates 40% of cells at the beginning of the experiment died by the end of the experiment. A value of -100 means all cells are dead at the end of the experiment.
NCI-60 Human Tumor Cell Lines Screen was performed using the standard one-dose NCI protocol, which is described in more detail at https://dtp.cancer.gov/discovery_development/nci-60/default.htm.
Compounds with GIPRCNT values below 10 were considered active. Activity score was based on GIPRCNT using the following formula: […]
Score is 0 for GIPRCNT values of 100 or above, 50 for GIPRCNT values of 0, and 100 for GIPRCNT values of -100.

SMILES | growth
CCSc1nnc(Nc2ccc(C(C)C)cc2)s1 | 132%
Cc1ccc(-c2csc3nc(C)c(CCCl)c(=O)n23)cc1 | 83%
O=S(=O)(NCCCNc1cc(-c2cn(-c3ccccc3)nc2-c2cccc(O)c2)ccn1)c1ccc(C(F)(F)F)cc1 | 22.6%
CCC(c1cccc(Br)c1)C(C(=O)O)c1ccc(OC)cc1 (stereo not given) | 91.4%
O=C(c1ccncc1)N1N=C(c2ccc(Cl)cc2)CC1c1c[nH]c2ccccc12 (stereo not given) | 101%
COc1ccc(/C=C/C(=O)/C=C/c2cc3ccc(Cl)cc3[nH]c2=O)cc1 | 90.5%
CCN1C(=O)N(CC)C2C1NN=c1s/c(=C3\C(=O)N(C4CCCC4)c4ccccc43)c(=O)n12 (stereo not given) | -7.85% (active)
Cc1cc(C(=O)O)c(N)c(C)n1 | 101%
O=C(/C=C/CN1CCCCC1)Nc1cc2c(Nc3ccc(F)c(Cl)c3F)ncnc2cc1OCCOC(F)F | -7.08% (active)
O=C(Nc1ccc(F)cc1)c1cc([N+](=O)[O-])ccc1O | 64%
Cc1cccc(NC(=O)c2sc3nc4c(cc3c2N)CCCC4)c1 | 59.5%
COc1ccc(-c2nnc(COc3ccc(NC(=O)Nc4ccc(Cl)c(C(F)(F)F)c4)cc3F)o2)cc1 | 19.1%
NCCSC(c1ccccc1)(c1ccccc1)c1ccccc1 | 16.8%
CNC(=O)c1cc(Oc2ccc3c(c2)sc2nc(-c4ccc(Cl)cc4)cn23)ccn1 | 70.5%
COc1ccc(/C=C/c2nc(N3CCOCC3)c3nc(Cl)c(Cl)cc3n2)cc1OC | 113%
Cc1ccc2c(c1)C(C)Cc1c(ncnc1-n1cnc3ccccc31)N2C (stereo not given) | 8.03% (active)
COc1cccc2cc(-c3cc4ccccc4[nH]3)/c(=N/C(=S)Nc3ccccc3)oc12 | 25.1%
COc1ccc(C(=O)/C=C/c2cc(C(=O)c3cc(OC)c(OC)c(OC)c3)ccc2OC)cc1 | 62.5%
C=C1C(=O)O[C@H]2[C@H](O)[C@@H](C)CCC/C(C)=C/CC[C@@]3(C)O[C@@H]3C[C@@H]12 | 98.4%
NC(C(=O)O)C(O)c1ccc(OCc2ccccc2)c(OCc2ccccc2)c1 (stereo not given) | 93.4%

SMILES | growth
Cc1ccc2nc(-c3c(N)n[nH]c3CCCO)[nH]c(=O)c2c1 | 103%
CC(=O)Nc1nc(C(=O)N2N=C(C)/C(=C/c3ccc(Cl)cc3)C2=O)cs1 | 114%
CCN(Cc1ccc(CN(CC)C(=O)C(Cl)(Cl)Cl)cc1)C(=O)C(Cl)(Cl)Cl | 89.7%
O=c1oc2c([nH]c3ccc4ccccc4c32)c2ccccc12 | 104%
FC(F)(F)c1cccc(-n2nnc3cnc(Nc4ccc(N5CCCCC5)cc4)nc32)c1 | 76.5%
Cc1cc(N/C=c2\sc3ncnn3c2=O)no1 | 98.9%
Nc1cc2c(cc1N)-c1cc(N)c(N)cc1C2 | 94.3%
CC(C(=O)n1cc(-c2ccccc2)c(-c2ccccc2)c1)c1ccccc1 (stereo not given) | 115%
CSc1ccccc1C#C/C=C\C#Cc1ccccc1N1CCCC1=O | 98%
CC(=O)OCC1OC(OCC2OC(OC(C)=O)C(OC(C)=O)C(OC(C)=O)C2OC(C)=O)C(OC(C)=O)C(OC(C)=O)C1OC(C)=O (stereo not given) | 97.2%
CCCCCCc1nc2c(c(C)nn2-c2ccccc2)c2c1CCCCC2 | 106%
Cc1cc(Nc2nc(-c3ccc(F)cc3)nc3ccccc23)n[nH]1 | 25.1%
COc1cccc(NC(=O)c2sc3nc4c(cc3c2N)CCCC4)c1 | 48%
COc1cc(CNC(=O)CSc2nc3ccccc3c(=O)n2Cc2cc(OC)c(OC)c(OC)c2)cc(OC)c1OC | 110%
C=CC(=O)N[C@H](/C=C/C(=O)OCC)Cc1ccc(-c2cc(Cl)cc(Cl)c2)cc1 | 94.8%
COc1cc(C2C=C(C)N=C3SC=C(C)N32)cc(OC)c1OC (stereo not given) | 2% (active)
Cc1nc(Nc2cccnc2)sc1C(=O)/C=C/c1ccc(F)cc1 | 96.4%
Cc1nc2scc(-c3ccccc3)n2c(=O)c1CCO | 95%
CC(Br)C(OC(=O)c1ccccc1Cl)c1cc2c(cc1Br)OCO2 (stereo not given) | 88.2%
Cc1ccc2c(c1)C(=O)C(c1c(-c3[nH]c(=O)c4ccc(C)cc4c3O)c(O)c3ccccc3c1O)=NC2=O | 32.4%
